Results filed as inconclusive are left out. A call without a number means that no potency is given here. The source made the active and inactive calls. Calls come from the whole dose curve; as a rule, active = well fitted cell-killing curve with a large enough effect; inconclusive = small, poorly fitted or top-dose-only effect, or effect the other way; inactive = no such curve, though single readings can be large or run the other way.
experiment: Quantitative highthroughput screen to assess conditional lethalithy of NOMO1 cells grown in Human Plasma-Like Medium with dialyzed fetal bovine serum (HPLM+ds) (AID 1963878); settings: NOMO1 AML cells in HPLM+ds, CellTiter-Glo viability, 48 h; series mostly up to 45.8 µM; note: nearly all actives have a fitted effect of over 35% in size
Source text: Assay Provider: Jason Cantor Ph.D.
Department of Biochemistry
University of Wisconsin-Madison, Madison, WI, USA
Chemical screening studies have identified drug sensitivities across hundreds of cancer cell lines but most putative therapeutics fail to translate. Discovery and development of drug candidates in models that more accurately reflect nutrient levels in human blood is a major challenge. Here we performed high-throughput screens in conventional versus Human Plasma-Like Medium (HPLM) to identify compounds that were "missed" when screening using the artificial culture condition. Sets of conditional anticancer compounds spanned phases of clinical development and included non-oncology drugs were assessed. […] We also traced conditional phenotypes for several chemotherapeutics to availability of HPLM-specific metabolites and confirmed others for compounds whose reported targets are encoded by nonessential genes. Our findings establish generalizable strategies for exploiting conditional lethality in HPLM to reveal therapeutic candidates and mechanisms of action in cancer cells.
Described herein are the results of each viability screens against three cell lines: NOMO1 (an acute myeloid leukemia cell line); P12-Ichikawa (a T-cell acute lymphoblastic leukemia); and SEM (a B-cell ALL). Each assay was screened using 3 different cell culture media: homemade human plasma-Like medium with 10% dialyzed fetal bovine serum (HPLM+ds); RPMI1640 with 10% untreated FBS and 5mM glucose (RPMI+s); and RPMI1640 with 10% dialyzed fetal bovine serum and 5 mM glucose (RPMI+ds).
PROTOCOL TABLE (as described by Inglese J, Shamu CE and Guy RK. 2007)
SEQUENCE No. (e.g., 1, 2, 3, etc.); […] (e.g., Cells, Incubation, Reagent, etc.); VALUE and DESCRIPTION.
1; Cells; 5 uL; white, solid bottom 1536-well Greiner assay plate.
2; Compounds; 23 nL; Kalypsis pin tool (Wako USA) equipped with a 1536-well pin head to transfer to the assay plates.
3; Incubation; 48 hours; 37C incubation.
4; Reagent; 3 uL; CellTiter Glo (Promega).
5; Incubation; 5 min, room temperature
6; Detection; Luminescence, Viewlux PerkinElmer.
NOTES (numbers refer to Sequence numbers above)
1. Briefly, 5 ul of cell reagent was dispensed using a Multidrop Combi Dispenser. The NOMO1 and SEM cells were plated at 500 cells/well and the P12-Ichikawa line at 1000 cells/well.
2. After seeding the cells, 23 nL of MIPE 4.1 library compounds (in DMSO) were added to each plate using a Kalypsys 1536 Pintool dispenser. Bortezomib at final concentration of […] and DMSO were added to each plate as positive and negative controls respectively. For each screen, MIPE 4.1 compounds were added over an eleven-point concentration range […] in 3-fold dilutions.
3. Each plate was covered with a stainless steel gasketed lid to prevent evaporation and incubated for 48 hour at 37C, 95% relative humidity, and 5% CO2.
4-5. Three microliter CellTilter-GloTM luminescent substrate mix (Promega) reagent was added to the assay plate and incubated at room temperature for 5 min.
6. The luminescence signal was measured using a ViewLux (PerkinElmer) multiplate reader with a 2 second exposure time per plate. Data for each compound were normalized as percent viability such that measurements for DMSO and the empty well controls in each plate were defined as 100% and 0%, respectively.
Potency is the fitted concentration of half-maximal effect.

| SMILES | Potency |
| --- | --- |
| COc1ccc(-c2nc(N3CCOCC3)c3sc(CN(C)c4ncc(C(=O)NO)cn4)cc3n2)cn1 | 0.0166 µM (active) |
| CC(N)C12CC3CC(CC(C3)C1)C2 (stereo not given) | 10.5 µM (active) |
| CC(=O)N[C@@H]1[C@H](O[C@@H]2c3ccc(c(Cl)c3)Oc3cc4cc(c3O[C@H]3O[C@H](CO)[C@@H](O)[C@H](O)[C@H]3NC(=O)CCCCCCCC(C)C)Oc3ccc(cc3Cl)C[C@H]3NC(=O)[C@H](N)c5ccc(O)c(c5)Oc5cc(O)cc(c5)[C@H](NC3=O)C(=O)N[C@H]4C(=O)N[C@H]3C(=O)N[C@@H]2C(=O)N[C@@H](C(=O)O)c2cc(O)cc(O[C@H]4O[C@H](CO)[C@@H](O)[C@H](O)[C@H]4O)c2-c2cc3ccc2O)O[C@H](CO)[C@@H](O)[C@@H]1O | inactive |
| C[C@@H](Cc1cc2c(c(C(N)=O)c1)N(CCCO)CC2)NCCOc1ccccc1OCC(F)(F)F | inactive |
| Cc1cccc(N(C)C(=S)Oc2ccc3ccccc3c2)c1 | inactive |
| N=c1ccn2c(n1)O[C@H]1[C@@H](O)[C@@H](CO)O[C@H]12 | 1.48 µM (active) |
| N=C1SC(=Cc2ccc(-c3ccc4c(c3)C(=O)NC4=O)o2)C(=O)N1c1ccc(Br)cc1 | inactive |
| CN1CCC(=C2c3ccccc3C=Cc3ccccc32)CC1 | inactive |
| CN(CCOc1ccc(NS(C)(=O)=O)cc1)CCc1ccc(NS(C)(=O)=O)cc1 | inactive |
| CN1CCC[C@H]1CCO[C@](C)(c1ccccc1)c1ccc(Cl)cc1 | inactive |
| CC(C)(Sc1ccc(CCN(CCCCC2CCCCC2)C(=O)NC2CCCCC2)cc1)C(=O)O | inactive |
| O=C(O)c1cccnc1 | 3.72 µM (active) |
| C=C(C)[C@@H]1CC[C@]2(C(=O)O)CC[C@]3(C)[C@H](CC[C@@H]4[C@@]5(C)CC[C@H](O)C(C)(C)[C@@H]5CC[C@]43C)[C@@H]12 | inactive |
| CNCCN(C)Cc1cn[nH]c1-c1ccc(OC2CC(OCCC3CCOCC3)C2)cc1 (stereo not given) | inactive |
| Nc1ncnc2c1ncn2[C@@H]1O[C@@H](CO)[C@H](O)[C@H]1O | inactive |
| C[C@]12CC[C@@H]3c4ccc(O)cc4CC[C@H]3[C@H]1[C@@H](O)[C@@H](O)[C@H]2O | inactive |
| O=c1c(O)c(-c2ccc(O)c(O)c2)oc2cc(O)cc(O)c12 | inactive |
| Cn1cnc(=N)c2[nH]cnc21 | 4.69 µM (active) |
| CCCS(=O)(=O)Nc1ccc(F)c(C(=O)c2c[nH]c3ncc(-c4ccc(Cl)cc4)cc23)c1F | inactive |
| C=C1[C@H](n2cnc3c(=O)[nH]c(N)nc32)C[C@H](O)[C@H]1CO | 4.18 µM (active) |

| SMILES | Potency |
| --- | --- |
| COc1cc(N2CCC(O)CC2)ccc1Nc1cc(Nc2ccccc2S(=O)(=O)C(C)C)c2cc[nH]c2n1 | inactive |
| CC(Cc1ccc(O)c(O)c1)(NN)C(=O)O (stereo not given) | inactive |
| Cc1c(-c2cccc3c(CCCOc4cccc5ccccc45)c(C(=O)O)n(Cc4cccnc4)c23)c(COc2ccc(N3CCN([S+](=O)([O-])N(C)C)CC3)cc2)nn1C | inactive |
| Nc1nc(Cl)nc2c1ncn2[C@H]1C[C@H](O)[C@@H](CO)O1 | 0.132 µM (active) |
| N[C@@H](C(=O)N[C@@H]1C(=O)N2C(C(=O)O)=C(Cl)CS[C@H]12)c1ccccc1 | inactive |
| O=C(O)C1=CC(O)C(O)[C@H](O)C1 (stereo not given in full) | inactive |
| Cc1[nH]c2ccccc2c1CCNCc1ccc(C=CC(=O)NO)cc1 | 0.526 µM (active) |
| CC[C@H]1OC(=O)[C@H](C)[C@@H](O[C@H]2C[C@@](C)(OC)[C@@H](O)[C@H](C)O2)[C@H](C)[C@@H](O[C@@H]2O[C@H](C)C[C@H](N(C)C)[C@@H]2O)[C@](C)(OC)C[C@@H](C)C(=O)[C@H](C)[C@@H](O)[C@]1(C)O | inactive |
| CC(C)Cn1cnc2c(N)nc3ccccc3c21 | inactive |
| CCOc1cc(C=C2C(=O)N(c3ccccc3)N=C2C)cc(Cl)c1OCC(=O)OC | inactive |
| COc1nc(C)nc(Cl)c1NC1=NCCN1 | inactive |
| CC1(C)O[C@@H]2C[C@H]3[C@@H]4CCC5=CC(=O)C=C[C@]5(C)[C@@H]4[C@@H](O)C[C@]3(C)[C@]2(C(=O)CO)O1 | inactive |
| CCN(CC)C(=S)SSC(=S)N(CC)CC | 3.32 µM (active) |
| C[C@H](NCc1ccc2c(c1)nc(NC(=O)c1ccc(-c3cn[nH]c3)s1)n2CCc1ccccc1)C(C)(C)C | 5.9 µM (active) |
| CC(C)(C)c1cc(C(=O)O)c(NC(=O)Nc2ccc3[nH]ncc3c2)s1 | inactive |
| CC(C(=O)O)c1cccc(C(=O)c2ccccc2)c1 (stereo not given) | inactive |
| CC(Oc1ccc(O)cc1)(P(=O)(O)O)P(=O)(O)O | 13.2 µM (active) |
| CC(C)c1ccccc1Cc1cc(C(=O)Nc2ccc(S(=O)(=O)c3ccccc3C(C)(C)C)cc2)c(O)c(O)c1O | inactive |
| CC(C)Oc1ccc2c(=O)c(-c3ccccc3)coc2c1 | inactive |
| C=CC(=O)Nc1cc2c(Nc3ccc(F)c(Cl)c3)ncnc2cc1OCCCN1CCOCC1 | 3.32 µM (active) |

Reference: PubChem BioAssay (NCATS)
